Screens from PubChem BioAssay.
Compounds with a hit are over-represented: about 8% of the library has one in this group of screens.
HCMV antiviral: inhibitors of human cytomegalovirus | HFF cells, HCMV-luciferase reporter, 72 h; stronger effect = lower value | activity change, negative = inhibition, % at 57.5 µM | hit rate 4.5% among 410,000 | AID 1259415; in the data active means activity change below about -60%; inconclusive means no clear call, values can overlap the other calls; inactive means above about -39%; further: on the % scale 0 is the no-effect control and ±100 the full control effect
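Two compound doses tested in HFFs infected with HCMV-luciferase, MOI 1 PFU/cell, 72 h at 37C. Lysate luminescence read with OneGlo; data normalized against buffer-only and 10uM Salinomycin inhibitor controls.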
Marburg entry inh: blocks Marburg virus binding to or entry into cells; Potency, µM (top dose mostly 37.8 µM), inactives show at the highest dose activity change, negative = inhibition, hits mostly inhibitors; hit rate 1.8% among 300,000; Marburg virus pseudotyped entry inhibition, cell reporter; calls by dose curve; tested in HEK293 cells; further: potency means the concentration at half of the fitted maximal effect; on the % scale 0 is the no-effect control and ±100 the full control effect
SARS PLP yeast: SARS-CoV PLP inhibition in yeast; S. cerevisiae expressing SARS-CoV PLpro, growth rescue; Potency, µM (titrated, usually from 32.9 µM), without a hit: top-dose activity, positive = growth rescue, hits mostly activators; hit rate 0.19% among 330,000; AID 485353; calls by dose curve; further: potency means the concentration at half of the fitted maximal effect; 0% is about no effect; nearly all actives have a fitted effect of over 55% in size
FMDV antiviral: antivirals against foot and mouth disease virus | FMDV antiviral cell-based qHTS | Potency, µM (top dose mostly 57.9 µM), for inactives: top-dose activity change, negative = inhibition, hits mostly inhibitors | hit rate 1.2% among 410,000 | AID 1159524; calls by dose curve; tested in HEK293T cells; further: read-out not given here; potency means the concentration at half of the fitted maximal effect; on the % scale 0 is the no-effect control and ±100 the full control effect; nearly all actives have a fitted effect of over 45% in size
HCV inhibitor: HCV inhibition. Huh7.5.1 HCVcc-Cre infection, luciferase reporter, 44 h. Potency, µM (series often up to 41.8 µM), without a hit: at the highest dose activity change, negative = inhibition, most hits filed as inhibitors. hit rate 3.4% among 340,000; active means well fitted inhibition curve with a large enough effect; inconclusive means small, poorly fitted or top-dose-only effect, or another doubt; inactive means no such curve, though single readings can be large or run the other way; further: potency means the concentration at half of the fitted maximal effect; on the % scale 0 is the no-effect control and ±100 the full control effect
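A cell-based infection assay in which seeded cells (1,000 per well) receive test compound after 4 h, are inoculated with HCVcc-Cre at approximately 0.5 moi, and are incubated 44 h before luminescence detection.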
Lassa entry inh: inhibitors of Lassa virus binding or cell entry; Lassa virus pseudotype entry inhibition, cell reporter; Potency, µM (highest dose often 37.9 µM), inactives show at the top dose activity change, negative = inhibition, actives largely listed as inhibitors; hit rate 1.2% among 300,000; AID 540256; calls by dose curve; tested in HEK293 cells; further: potency means the concentration at half of the fitted maximal effect; on the % scale 0 is the no-effect control and ±100 the full control effect; nearly all actives have a fitted effect of over 50% in size
* marks the source's active call; other numbers are inactive results; [ ] = another dose, or the depositor's remark.

Results for Cc1nc(C)n(CC(=O)NCC2Cc3cc(-c4ccsc4)cc(Cl)c3O2)n1 (centres undefined) ?
FMDV antiviral: -6.6%

Results for Brc1cc2c(cc1/C=N/Nc1nc(N3CCCC3)nc(N3CCOCC3)n1)OCO2 ?
HCMV antiviral: -13.8; Marburg entry inh: -40.5%; SARS PLP yeast: -0.9%; FMDV antiviral: inconclusive; HCV inhibitor: 2.82µM*; Lassa entry inh: -15.8%

What do the screens show for `CCc1ccc(/C=C2\SC(=S)N(CCCC(=O)Nc3ccccc3C(=O)O)C2=O)cc1`?
HCMV antiviral: active; SARS PLP yeast: 4.1%; FMDV antiviral: 0.0%; HCV inhibitor: 1.4%

Results for COc1ccc2c(c1)OC(C)CN(CCNC(=O)C1CCOC1)C2 (centres undefined) ?
FMDV antiviral: 10.9%

How did COc1ccc2c(c1)OC[C@H]1[C@H]2N2C(=O)c3cc(F)ccc3NC(=O)[C@@]2(C)[C@H]1c1ccccc1 do in these assays?
HCMV antiviral: 0.5; SARS PLP yeast: -0.7%; FMDV antiviral: 0.0%; HCV inhibitor: 11.2µM*

What do the screens show for `NC(=O)c1ccc(NC(=O)c2ccc(CN3CCOCC3)cc2)cc1`?
HCMV antiviral: -8.3; Marburg entry inh: 1.8%; SARS PLP yeast: 5.9%; FMDV antiviral: 0.0%; HCV inhibitor: 20.0%; Lassa entry inh: 8.3%

What do the screens show for `O=S(=O)(c1ccccc1)c1nc(-c2ccc(F)cc2)oc1NCc1ccccc1`?
HCMV antiviral: -8.6; Marburg entry inh: inconclusive; FMDV antiviral: 1.7%; Lassa entry inh: 1.1%[46.1 µM]

How did Cc1cccc(NC(=O)CN2C(=O)C(c3ccccc3)=NC23CCC(C)CC3)c1 (centres undefined) do in these assays?
HCMV antiviral: -61.1*; Marburg entry inh: inconclusive; FMDV antiviral: -27.5%; Lassa entry inh: inconclusive

Results for O=C(Nc1cccnc1)c1ccc(Cl)c(S(=O)(=O)N2CCOCC2)c1 ?
HCMV antiviral: -22.7; Marburg entry inh: 2.8%; SARS PLP yeast: 2.3%; FMDV antiviral: 42.6%; HCV inhibitor: -5.7%; Lassa entry inh: 1.5%

How did CC1CCCC(C)N1/N=C/c1ccc(C#N)cc1 (centres undefined) do in these assays?
HCMV antiviral: 46.9; Marburg entry inh: inconclusive; SARS PLP yeast: 2.7%; FMDV antiviral: 1.4%; HCV inhibitor: 8.1%; Lassa entry inh: 0.2%[46.1 µM]

What do the screens show for `Cc1ccc2nc(-c3ccccn3)c(NC3CCCC3)n2c1`?
HCMV antiviral: -65.7*; Marburg entry inh: inconclusive; SARS PLP yeast: 0.1%; FMDV antiviral: -6.0%; HCV inhibitor: inconclusive; Lassa entry inh: inconclusive

Results for CCCCC(=O)N(C)c1c(CC)nc2c(OCCC3CCCCC3)cccn12 ?
HCMV antiviral: -97.9*; FMDV antiviral: inconclusive

Results for O=S1(=O)CC(N2CCCCC2)CN1Cc1cn(Cc2ccc(F)cc2)nn1 (centres undefined) ?
HCMV antiviral: -13.2; FMDV antiviral: -12.0%

Results for CC(C)C[C@@H](CN1CCCC1CN1C(=S)NC[C@@H]1Cc1ccc(O)cc1)N1C[C@H](Cc2ccccc2)N(CC2CCCCCC2)C1=S (some centres undefined) ?
HCMV antiviral: -15.0; FMDV antiviral: 0.0%; HCV inhibitor: inconclusive

Results for O=C1C=CN(S(=O)(=O)c2ccc(Cl)cc2)C(c2cccs2)C1 (centres undefined) ?
HCMV antiviral: 24.9

Results for Cc1cccc(N=C2NN=C(c3ccc4c(c3)OCCO4)CS2)c1 ?
HCMV antiviral: 106.6; Marburg entry inh: inconclusive; SARS PLP yeast: 2.5%; FMDV antiviral: 4.4%; HCV inhibitor: -24.6%; Lassa entry inh: inconclusive

How did CC(NC(=O)c1ccccc1)c1nc2ccccc2n1Cc1ccc(Cl)cc1 (centres undefined) do in these assays?
HCMV antiviral: -15.1; Marburg entry inh: -11.4%[46.1 µM]; FMDV antiviral: -24.4%; Lassa entry inh: -22.4%[46.1 µM]

What do the screens show for `COc1cc2c(C#N)c(N3CCN(c4ccccc4OC)CC3)nc(N)c2c(N)n1`?
HCMV antiviral: -28.3; Marburg entry inh: inconclusive; SARS PLP yeast: -18.7%; FMDV antiviral: 39.8µM*; HCV inhibitor: inconclusive; Lassa entry inh: 11.2µM*

What do the screens show for `O=c1[nH]c(=S)[nH]c(O)c1/C=C1/C=c2ccccc2=N1`?
HCMV antiviral: 71.5; Marburg entry inh: inconclusive; SARS PLP yeast: 3.2%; FMDV antiviral: 25.1µM*; HCV inhibitor: inconclusive; Lassa entry inh: inconclusive

How did CC1CCN(S(=O)(=O)c2cc(C(=O)NCc3ccccc3)n(C)c2)CC1 do in these assays?
HCMV antiviral: -80.9*; FMDV antiviral: -13.4%; Lassa entry inh: 2.8%[46.1 µM]
